CYP2C19 inh – blocks human cytochrome P450 2C19 | P33261 | CYP2C19 Supersomes, luciferin-H EGE luminescence, 30 min | inhibition, % at 5 µM | 21% of 96,000 active | AID 778;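 active = CYP2C19 inhibition above a set limit at 5 µM in the primary screen, cut at about 50% in these data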;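 also: plate controls were negative control wells for no effect and 2.5 mM tranylcypromine positive control for full effect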
CYP2C19 activ – cytochrome P450 2C19 (human) activation; P33261; AID 1025; activation factor at 5 µM; 96,000 tested, under 10 active; recombinant CYP2C19, luciferin-H EGE luminescence; hits give high values; 0 = fully inhibited enzyme, 1 = untreated enzyme;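 active = activation factor of at least 2 at 5 µM in the primary screen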;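 also: 0 = wells with 2.5 mM tranylcypromine and 1 = vehicle-only wells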
CYP2C9 inh – human CYP2C9 inhibition; P11712; CYP2C9 Supersomes, luciferin-H conversion, luminescence; inhibition, % at 5 µM; 20% of 96,000 active;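 active = blocking of liver enzyme CYP2C9 beyond about 50% at 5 µM, limit read from the data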
Cav32 inh – inhibitors of human Cav3.2 T-type calcium channel | 4% of 100,000 active | B-score at 10 µM | O95180 | Cav3.2-expressing cells, Fluo-4 calcium fluorescence FDSS; hits give low values | AID 449739;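 active = single-dose well whose peak fluorescence ratio is a statistical outlier from its plate by either plate-standardised score or position-corrected B-score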
CYP2C9 act – activators of human CYP2C9; activation factor at 5 µM; recombinant CYP2C9, luciferin-H conversion, luminescence; hits give high values; factor 1 = untreated enzyme, 0 = blocked; P11712; AID 1024; 1.4% of 96,000 active;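 active = activation factor of 2 or more for CYP2C9 at a 5 µM dose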;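 also: 0 = sulfaphenazole-blocked wells and 1 = vehicle-only wells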
An asterisk follows results filed as active. Compounds with a hit are over-represented: about 27% of the library has one in this group of screens.

For N=C1/C(=C\c2ccc(SCc3ccco3)o2)C(=O)N=C2SC=NN12 the results were CYP2C19 inh -5, CYP2C19 activ 1, CYP2C9 inh 74*, Cav32 inh 0.0014 and CYP2C9 act 0.3.
`FC(F)(F)c1cnc(Oc2ccc(-c3nnco3)cc2)c(Cl)c1` gave CYP2C19 inh 23, CYP2C19 activ 0.8, CYP2C9 inh 24, Cav32 inh -0.67 and CYP2C9 act 0.8.
Screening COc1ccc(C(=O)/C=C/Nc2ccc(C)cn2)cc1OC returned Cav32 inh -0.87.
Screening FC(F)(F)c1cccc(N2CCN(c3nnnn3-c3ccccc3)CC2)c1 returned CYP2C19 inh 98*, CYP2C19 activ 0, CYP2C9 inh 100*, Cav32 inh -3.7 and CYP2C9 act 0.
`O=C(Nc1ccccc1)c1ccc(NCCN2CCOCC2)c(S(=O)(=O)N2CCOCC2)c1` gave CYP2C19 inh 8, CYP2C19 activ 0.9, CYP2C9 inh 6, Cav32 inh 0.54 and CYP2C9 act 0.9.
Screening COCCn1c(COc2cccc(OC)c2)nnc1SCC(=O)N1CCOCC1 returned CYP2C19 inh -2, CYP2C19 activ 1, CYP2C9 inh 3, Cav32 inh 0.091 and CYP2C9 act 1.
`CN(CC(=O)Nc1ccc(S(N)(=O)=O)cc1)c1ccccc1` gave CYP2C19 inh -10, CYP2C19 activ 1.1, CYP2C9 inh -4, Cav32 inh 0.41 and CYP2C9 act 1.
Screening O=C(COc1ccccc1)NCc1cccs1 returned CYP2C19 inh 58*, CYP2C19 activ 0.4, CYP2C9 inh 22, Cav32 inh 0.49 and CYP2C9 act 0.8.
For O=C(NCCc1ccc(Cl)cc1)c1cnc2n(c1=O)CCS2 the results were CYP2C19 inh 55*, CYP2C19 activ 0.5, CYP2C9 inh 13, Cav32 inh 0.16 and CYP2C9 act 0.9.
`COc1ccc(C(=O)CC(c2ccccc2)C2C(=O)CCCC2=O)cc1` (configuration not stated) gave CYP2C19 inh 69*, CYP2C19 activ 0.3, CYP2C9 inh 93*, Cav32 inh 0.0046 and CYP2C9 act 0.1.
For CCOc1cccc(CNc2ccc(O)cc2)c1OCc1ccc(Cl)cc1Cl the results were CYP2C19 inh 30, CYP2C19 activ 0.7, CYP2C9 inh -12 and CYP2C9 act 1.1.
Screening COc1ccc2c(c1OC)C(=O)OC2Nn1cncn1 (configuration not stated) returned CYP2C19 inh -14, CYP2C19 activ 1.1, CYP2C9 inh -15, Cav32 inh -0.94 and CYP2C9 act 1.1.
Brc1ccccc1OCCCn1cnc2ccccc21 was read as CYP2C19 inh 58*, CYP2C19 activ 0.4, CYP2C9 inh 60*, Cav32 inh -2.9 and CYP2C9 act 0.4.
Screening CCOC(=O)CCc1c(C)c2ccc(O)cc2oc1=O returned CYP2C19 inh 26, CYP2C19 activ 0.7, CYP2C9 inh -4, Cav32 inh 0.16 and CYP2C9 act 1.
Cc1ccc(-n2nnnc2SCC(=O)Nc2ccc3c(c2)COC3=O)cc1C was read as CYP2C19 inh 20, CYP2C19 activ 0.8, CYP2C9 inh -3, Cav32 inh -0.011 and CYP2C9 act 1.
CS(=O)(=O)N(CC(=O)NCc1ccco1)Cc1ccc(Cl)cc1 was read as CYP2C19 inh 58*, CYP2C19 activ 0.4, CYP2C9 inh 34 and CYP2C9 act 0.7.
For Cc1cccc(NC(=O)CCn2ccnc2C)c1 the results were CYP2C19 inh 62*, CYP2C19 activ 0.4, CYP2C9 inh 14, Cav32 inh -1.2 and CYP2C9 act 0.9.
For O=C(Nc1ccc(Cl)c(C(F)(F)F)c1)[C@@H]1CC=C[C@@H]2CCN(Cc3ccc(Cl)c(Cl)c3)C(=O)[C@@H]21 the results were Cav32 inh -1.9.
COC(=O)CSCc1nc2ccccc2[nH]c1=O was read as Cav32 inh 0.43.
`O=c1c2ccsc2ncn1Cc1ccc(Cl)cc1` gave CYP2C19 inh 61*, CYP2C19 activ 0.4, CYP2C9 inh 54*, Cav32 inh -0.87 and CYP2C9 act 0.5.
Screening O=C(NCc1cccs1)c1cc(C2CC2)on1 returned CYP2C19 inh 45, CYP2C19 activ 0.5, CYP2C9 inh 6, Cav32 inh 0.69 and CYP2C9 act 0.9.
For Cc1ccc(NC(=O)c2ccccc2Cl)c(Cl)c1 the results were CYP2C19 inh 8, CYP2C19 activ 0.9, CYP2C9 inh -120, Cav32 inh -1.1 and CYP2C9 act 2.2*.
Screening O=C(c1csc2c1CCCC2)N1CCCCC1 returned CYP2C19 inh 52*, CYP2C19 activ 0.5, CYP2C9 inh -38, Cav32 inh 0.14 and CYP2C9 act 1.4.
For COc1cccc(Nc2nc(C)cc(C)c2C#N)c1 the results were Cav32 inh -0.21.
Screening Cc1noc2ncnc(Sc3c(Cl)cccc3Cl)c12 returned CYP2C19 inh 97*, CYP2C19 activ 0, CYP2C9 inh 52*, Cav32 inh -0.06 and CYP2C9 act 0.5.
`Cc1[nH]n(-c2ccccc2)c(=O)c1S(=O)(=O)c1ccccc1` gave CYP2C19 inh 88*, CYP2C19 activ 0.1, CYP2C9 inh -44, Cav32 inh 0.36 and CYP2C9 act 1.4.
For Cc1ccccc1Cn1c(C(C)O)nc2ccccc21 (configuration not stated) the results were CYP2C19 inh 59*, CYP2C19 activ 0.4, CYP2C9 inh -3, Cav32 inh -0.79 and CYP2C9 act 1.
C=CCOC(=O)/C(=C\c1cccc2ccccc12)NC(=O)c1ccccc1 was read as CYP2C19 inh 82*, CYP2C19 activ 0.2, CYP2C9 inh 78*, Cav32 inh -5.2* and CYP2C9 act 0.2.
For Cc1nn(-c2cccc(C(F)(F)F)c2)c(Cl)c1/C=N/n1cnnc1 the results were CYP2C19 inh 90*, CYP2C19 activ 0.1, CYP2C9 inh 95*, Cav32 inh -0.92 and CYP2C9 act 0.
Screening OC(CN1CCN(c2ccccc2)CC1)c1c[nH]c2ccccc12 (configuration not stated) returned CYP2C19 inh 57*, CYP2C19 activ 0.4, CYP2C9 inh 5, Cav32 inh -0.95 and CYP2C9 act 1.
